Shown are actives, neighbours in structure and some others; about 5.2% of the full set was active somewhere.
Sfp PPTase inh = qHTS Assay for Inhibitors of Bacillus subtilis Sfp phosphopantetheinyl transferase (PPTase) | 4'-phosphopantetheinyl transferase ffp (Bacillus subtilis), Q9F4F7 | Biochemical Sfp PPTase activity, qHTS | Potency, µM, for the others: largest response in the series, negative = inhibition, most hits filed as inhibitors | 310,000 compounds, 3.5% hits | AID 1490, 2009;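 further: the enzyme is Sfp with the accession as filed and its product quenches rhodamine fluorescence; 0% = enzyme reaction without inhibitor and -100% = no enzyme wells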
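Fluorescence-quenching assay with 15 nM Sfp, 5 uM rhodamine-CoA and 12.5 uM BHQ-2-labelled ybbR peptide in pH 7.6 Hepes/MgCl2 buffer. Enzyme was pre-incubated with compound for 15 min at room temperature. Rate was taken from the 30-min fluorescence change (525/598 nm).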
VDR inh = Inhibitors of the vitamin D receptor (VDR): qHTS. Vitamin D3 receptor (Homo sapiens), P11473. VDR-SRC2-3 peptide fluorescence polarization, 2 h. Potency, µM, for the others: max response, negative = inhibition, usual class: inhibitors. 400,000 compounds, 0.93% hits. AID 504847, 2011
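Fluorescence polarization assay of small-molecule disruption of VDR binding to coregulator peptide SRC2-3. Compounds and controls pin-transferred, then read after 2 h incubation at ambient room temperature.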
PLK1 PBD inh = qHTS for Inhibitors of PLK1-PDB (polo-like kinase 1 - polo-box domain): Primary Screen. Serine/threonine-protein kinase PLK1 (Homo sapiens), P53350. Plk1 PBD binding of FITC phosphopeptide, fluorescence polarization. Potency, µM, inactives show max response, negative = inhibition, most hits filed as inhibitors. 360,000 compounds, 2.8% hits; further: series mostly up to about 57 µM; nearly all actives have a fitted effect of over 65% in size
Target sequence (P53350 whole entry, looked up, the tested form may be a part): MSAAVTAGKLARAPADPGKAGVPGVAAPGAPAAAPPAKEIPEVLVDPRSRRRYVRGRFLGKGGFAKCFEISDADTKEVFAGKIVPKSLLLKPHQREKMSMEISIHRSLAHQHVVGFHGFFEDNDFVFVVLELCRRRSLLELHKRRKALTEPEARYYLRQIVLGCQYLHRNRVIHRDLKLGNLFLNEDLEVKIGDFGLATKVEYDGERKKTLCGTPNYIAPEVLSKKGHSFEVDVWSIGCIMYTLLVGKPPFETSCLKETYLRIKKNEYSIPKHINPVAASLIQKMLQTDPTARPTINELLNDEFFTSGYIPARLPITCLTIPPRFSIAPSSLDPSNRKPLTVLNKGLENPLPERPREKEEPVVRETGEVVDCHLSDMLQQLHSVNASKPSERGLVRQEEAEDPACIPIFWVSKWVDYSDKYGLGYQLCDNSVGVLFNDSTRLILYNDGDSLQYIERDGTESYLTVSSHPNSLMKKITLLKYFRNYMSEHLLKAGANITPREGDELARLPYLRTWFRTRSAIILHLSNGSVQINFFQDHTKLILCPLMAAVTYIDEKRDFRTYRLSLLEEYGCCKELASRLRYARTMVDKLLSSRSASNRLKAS
TrxR1 substrate = qHTS Assay for Substrates of Mammalian Selenoprotein Thioredoxin Reductase 1 (TrxR1): qHTS; Thioredoxin reductase 1, cytoplasmic (Rattus norvegicus), O89049; purified TrxR1 substrate turnover, NADPH consumption readout; Potency, µM (top dose mostly 114 µM), for the others: at the top dose activity change, negative = substrate turnover; 390,000 compounds, 0.01% hits; further: nearly all actives have a fitted effect of over 50% in size
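Rat TrxR1, dispensed at 90 nM, was prereduced with 400 uM NADPH (final) for 5 min at ~22 deg C, then incubated with compound 15 min before 400 uM selenite. A first-read NADPH fluorescence drop versus no-compound background flagged substrates.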
IDH1 R132H inh = qHTS for Inhibitors of mutant isocitrate dehydrogenase 1 (IDH1): qHTS. IDH1-R132H enzyme, NADPH consumption, diaphorase/resazurin fluorescence. Potency, µM (top dose mostly 76.6 µM), inactives show top-dose activity change, negative = inhibition, hits mostly inhibitors. 390,000 compounds, 0.093% hits; further: nearly all actives have a fitted effect of over 65% in size
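IDH1-R132H (0.5 ug/mL) preincubated 30 min with compound, then NADPH (0.016 mM) and alpha-KG (2 mM) added; 80 min at RT, pH 7.5. Remaining NADPH coupled via diaphorase/resazurin to fluorescence (540/590 nm); concentration-response curves normalized to no-enzyme control.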
rTrxR1 inhibitor = qHTS Assay for Inhibitors of Mammalian Selenoprotein Thioredoxin Reductase 1 (TrxR1): qHTS | recombinant rTrxR1, NADPH fluorescence consumption, selenite substrate | 390,000 compounds, 1% hits | Potency, µM (highest dose often 114 µM), inactives show top-dose activity change, negative = inhibition, actives largely listed as inhibitors | Thioredoxin reductase 1, cytoplasmic (Rattus norvegicus), O89049; further: nearly all actives have a fitted effect of over 65% in size
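Rat TrxR1 (90 nM in the dispensed reagent) was pre-reduced with 400 uM NADPH for 5 min at room temperature, then incubated with compound for 15 min. After 400 uM selenite was added, NADPH fluorescence (Ex 340/Em 450 nm) was followed for 8 min.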
* marks the source's active call; other numbers are inactive results; [ ] = remark or other dose. The call rests on the fitted dose curve; in most records, active means well fitted curve in the direction sought with a large enough effect; inconclusive means small, poorly fitted or top-dose-only effect, or another doubt; inactive means no such curve, though single readings can be large; an effect the other way counts as inactive or inconclusive. Unless noted, on the % scale 0 is the no-effect control and ±100 the full control effect; potency means the concentration at half of the fitted maximal effect.

Screening CCOC(=O)C1(C)NC(c2ccc(N(C)C)cc2)C2C(=O)N(c3ccc(OC)cc3)C(=O)C21 (stereo not drawn) returned Sfp PPTase inh 20%, VDR inh 15%, PLK1 PBD inh -5%, TrxR1 substrate -7%, IDH1 R132H inh 0% and rTrxR1 inhibitor -12%.
Screening CCCNc1nc2ccccc2c(=O)[nH]1 returned Sfp PPTase inh 18%, VDR inh 4%, PLK1 PBD inh -9%, TrxR1 substrate 29%, IDH1 R132H inh -2% and rTrxR1 inhibitor 17%.
`CSc1ccc(CCNC(=O)CCc2c(C)nc3ncnn3c2C)cc1` gave VDR inh -18%, TrxR1 substrate 3%, IDH1 R132H inh -2% and rTrxR1 inhibitor 30%.
`CN(C)c1ccc(-c2nc(N(C)Cc3ccco3)c3ccccc3n2)cc1` gave Sfp PPTase inh 25µM* and VDR inh inconclusive.
CCOC(=O)C1CCN(CCC(=O)Nc2ccc(OC)cc2)CC1 was read as VDR inh 4%, TrxR1 substrate 9%, IDH1 R132H inh 0% and rTrxR1 inhibitor 19%.
For O=C1OC2(c3ccccc31)c1cc(I)c(O)c(I)c1Oc1c2cc(I)c(O)c1I the results were Sfp PPTase inh 14µM* and VDR inh 4.5µM*.
CCCCCCc1cc2cc(C(=O)NC)c(=N)oc2cc1O was read as Sfp PPTase inh -4%, VDR inh -2%, PLK1 PBD inh 3.4µM*, TrxR1 substrate 34%, IDH1 R132H inh 1% and rTrxR1 inhibitor inconclusive.
Screening NNC(=O)c1cn2ccccc2n1 returned Sfp PPTase inh 79µM*, VDR inh -4%, PLK1 PBD inh -4%, TrxR1 substrate 1%, IDH1 R132H inh 5% and rTrxR1 inhibitor -4%.
COC(=O)C1=C(C(=O)OC)C(c2ccccc2O)c2sc(=O)[nH]c2S1 (stereo not drawn) was read as Sfp PPTase inh 8.9µM*, VDR inh 20µM*, PLK1 PBD inh 4.2µM*, TrxR1 substrate -7%, IDH1 R132H inh -3% and rTrxR1 inhibitor -19%[57.1 µM].
CCc1ccc(C(=O)NNC(=O)OC)cc1 was read as Sfp PPTase inh 0%, VDR inh inconclusive, PLK1 PBD inh 9.5µM*, TrxR1 substrate 10%[57.1 µM], IDH1 R132H inh 4% and rTrxR1 inhibitor 2%[57.1 µM].
`Cc1ccc(NC(=O)c2nc(S(=O)(=O)Cc3ccc(F)cc3)ncc2Cl)cc1C` gave VDR inh -30%, TrxR1 substrate 8%, IDH1 R132H inh -7% and rTrxR1 inhibitor 2.8µM*.
`COCCN(C(=O)CCN1C(=O)C2CC=CCC2C1=O)c1c(N)n(CC(C)C)c(=O)[nH]c1=O` (stereo not drawn) gave VDR inh -10%, PLK1 PBD inh -13%, TrxR1 substrate -2%, IDH1 R132H inh 0% and rTrxR1 inhibitor 8%.
For CSc1ccc(CNC(=O)CCn2ccc3cc(S(=O)(=O)N4CCCC4)ccc32)cc1 the results were Sfp PPTase inh 6%, VDR inh -25%, PLK1 PBD inh 27µM*, TrxR1 substrate -2%, IDH1 R132H inh 7% and rTrxR1 inhibitor 10%.
For Cc1sc(NC(=O)C2CCCCC2C(=O)O)c(C(N)=O)c1-c1ccc(C(C)(C)C)cc1 (stereo not drawn) the results were Sfp PPTase inh 79µM*, VDR inh inconclusive, PLK1 PBD inh 21µM*, TrxR1 substrate 1%[57.1 µM], IDH1 R132H inh 5% and rTrxR1 inhibitor 26%[57.1 µM].
Screening CCOc1ccc(Nc2nc(Cc3nnc(SCC(=O)N(CC)CC)n3C)cs2)cc1 returned Sfp PPTase inh 32µM*, VDR inh -11%, PLK1 PBD inh -11%, TrxR1 substrate -15%, IDH1 R132H inh 2% and rTrxR1 inhibitor 11%[57.1 µM].
N=c1c(S(=O)(=O)c2ccc(Br)cc2)cc2c(=O)n3ccccc3nc2n1C1CCCC1 was read as Sfp PPTase inh -12%, VDR inh -9%, PLK1 PBD inh -1%, TrxR1 substrate 22%, IDH1 R132H inh -6% and rTrxR1 inhibitor 2%.
Screening O=[N+]([O-])c1ccc(/C=N/N/C(=N/c2ccccn2)c2ccccn2)cc1 returned Sfp PPTase inh 45µM*, VDR inh 0%, PLK1 PBD inh -4%, TrxR1 substrate -11%, IDH1 R132H inh 2% and rTrxR1 inhibitor -9%.
CN(C)S(=O)(=O)c1ccc(C(=O)Nc2nnc(-c3cccs3)o2)cc1 was read as Sfp PPTase inh 10%, VDR inh -10%, PLK1 PBD inh inconclusive, TrxR1 substrate -6%, IDH1 R132H inh 5% and rTrxR1 inhibitor 7%.
Screening Cc1cccc(N2CCN(C(=O)Cn3c(=O)c4cccn4c4ccc(F)cc43)CC2)c1C returned VDR inh 1%, TrxR1 substrate 2%, IDH1 R132H inh -2% and rTrxR1 inhibitor 16%.
For CCc1nnc(NC(=O)C2CCCO2)s1 (stereo not drawn) the results were Sfp PPTase inh 5%, VDR inh 14%, PLK1 PBD inh -11%, TrxR1 substrate 5%[57.1 µM], IDH1 R132H inh -14% and rTrxR1 inhibitor 13%.
`CC(=O)OCC(NC(=O)C1CCCN1C(=O)OC(C)(C)C)C1OC(n2ccc(=O)[nH]c2=O)C(OC(C)=O)C1OC(C)=O` (stereo not drawn) gave Sfp PPTase inh 1%, VDR inh 7%, TrxR1 substrate 1% and rTrxR1 inhibitor 13%[57.1 µM].
For O=c1ccc2c(-c3ccccc3)c3ccc(O)cc3oc-2c1 the results were Sfp PPTase inh 32µM*, VDR inh inconclusive, PLK1 PBD inh inconclusive, TrxR1 substrate -3%[57.1 µM], IDH1 R132H inh -5% and rTrxR1 inhibitor -8%[57.1 µM].
For O=C(/C=C/c1cccs1)NC1CCS(=O)(=O)C1 (stereo not drawn) the results were Sfp PPTase inh -3%, VDR inh 89µM*, PLK1 PBD inh 27µM*, TrxR1 substrate -1%[57.1 µM], IDH1 R132H inh 2% and rTrxR1 inhibitor 18%[57.1 µM].
`O=C(Oc1ccc(=O)n(-c2ccccc2)n1)c1cccc(Cl)c1` gave Sfp PPTase inh 5%, VDR inh -16%, PLK1 PBD inh 6.7µM*, TrxR1 substrate 13%[57.1 µM], IDH1 R132H inh 0% and rTrxR1 inhibitor 3.5µM*.

Screens (PubChem BioAssay)
